Records with an inconclusive call do not appear. Activity calls are given as the source filed them. Unless noted, the call rests on the fitted dose curve; in most records, active means well fitted curve in the direction sought with a large enough effect; inconclusive means small, poorly fitted or top-dose-only effect, or another doubt; inactive means no such curve, though single readings can be large; an effect the other way counts as inactive or inconclusive.
Experiments:
Es-2 = assay: Primary qHTS to identify gynecologic anti-cancer compounds using libraries of approved drugs and bioactive compounds (AID 1345084); settings: Gynecologic cancer cell panel viability, ATPlite luminescence, 48 h; series mostly up to 57.5 µM; further: on the % scale 0 is the no-effect control and ±100 the full control effect; nearly all actives have a fitted effect of over 55% in size
In short: (§1)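 Five-point cytotoxicity, 48 h drug exposure at 37 C, 5% CO2, on cells seeded 16 h beforehand. ATP content read by ATPlite luminescence.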

HeLa = assay: as above; settings: Gynecologic cancer cell panel viability, ATPlite luminescence, 48 h; series mostly up to 57.5 µM
In short: as §1

Hek293T = assay: as above; settings: Gynecologic cancer cell panel viability, ATPlite luminescence, 48 h, control line for the selectivity index; series mostly up to 57.5 µM
In short: as §1

JEG-3 = assay: as above; settings: Gynecologic cancer cell panel viability, ATPlite luminescence, 48 h; series mostly up to 57.5 µM
In short: as §1

OV90 = assay: as above; settings: Gynecologic cancer cell panel viability, ATPlite luminescence, 48 h; series mostly up to 57.5 µM
In short: as §1

PA-1 = assay: as above; settings: Gynecologic cancer cell panel viability, ATPlite luminescence, 48 h; series mostly up to 57.5 µM
In short: as §1

SKOV3 = assay: as above; settings: Gynecologic cancer cell panel viability, ATPlite luminescence, 48 h; series mostly up to 57.5 µM
In short: as §1

Tov-21-G = assay: as above; settings: Gynecologic cancer cell panel viability, ATPlite luminescence, 48 h; series mostly up to 57.5 µM
In short: as §1

Tov112D = assay: as above; settings: Gynecologic cancer cell panel viability, ATPlite luminescence, 48 h; series mostly up to 57.5 µM
In short: as §1

[1] = Drug repurposing screens with cells derived from glioblastoma tumor samples (AID 1345199); settings: GBM patient neurospheres viability, ATP luminescence, 48 h; further: nearly all actives have a fitted effect of over 40% in size; further: potency means the concentration at half of the fitted maximal effect; on activity, negative = cell killing: on the % scale 0 is the no-effect control and ±100 the full control effect
In short: (§2)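 Four patient lines of CD133+ GBM neurospheres were screened at several concentrations; hits were retested in those lines plus three slower-growing GBM lines, using 48-hour treatment and ATP-based viability.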

astro = assay: as above; settings: viability, ATP luminescence, 48 h; series mostly up to 45.9 µM
In short: as §2

[2] = target: Nuclear receptor subfamily 1 group I member 2 (Rattus norvegicus) (UniProt Q9R1A7); assay: qHTS assay for small molecule activators of the rat pregnane X receptor (rPXR) signaling pathway (AID 651751; call rule not given here; further: 0% is about no effect); settings: rPXR reporter cells, luciferase (One-Glo), 24 h
Sequence of Nuclear receptor subfamily 1 group I member 2 (Rattus norvegicus) (Q9R1A7 whole entry, looked up): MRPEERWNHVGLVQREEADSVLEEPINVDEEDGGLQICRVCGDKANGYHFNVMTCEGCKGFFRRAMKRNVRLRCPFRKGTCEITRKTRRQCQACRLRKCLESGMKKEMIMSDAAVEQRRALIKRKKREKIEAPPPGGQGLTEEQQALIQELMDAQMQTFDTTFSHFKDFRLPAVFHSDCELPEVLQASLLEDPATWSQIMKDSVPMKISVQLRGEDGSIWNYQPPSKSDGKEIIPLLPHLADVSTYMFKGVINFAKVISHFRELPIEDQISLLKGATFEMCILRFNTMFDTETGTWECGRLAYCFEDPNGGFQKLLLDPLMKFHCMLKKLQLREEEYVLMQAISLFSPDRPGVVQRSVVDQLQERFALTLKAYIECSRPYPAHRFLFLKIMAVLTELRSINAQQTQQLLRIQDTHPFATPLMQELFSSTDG

[3] = qHTS assay for small molecule activators of the human pregnane X receptor (PXR) signaling pathway (AID 720659; call rule not given here; further: 0% is about no effect)
[4] = at 45.9 µM (top of the series), tumour line D
[5] = at 45.9 µM (top of the series), tumour line B
[6] = at 21.2 µM (top of the series), tumour line B
[7] = at 21.2 µM (top of the series), tumour line D
[8] = at 46 µM (top of the series), tumour line A

CN(C)CCc1c[nH]c2ccccc12
inactive: Potency (Es-2) | Potency (HeLa) | Potency (Hek293T) | Potency (JEG-3) | Potency (OV90) | Potency (PA-1) | Potency (SKOV3) | Potency (Tov-21-G) | Potency (Tov112D) | activity, negative = cell killing ([1]; at 108 µM (top of the series), tumour line B) -3.73% | activity, negative = cell killing ([1]; at 108 µM (top of the series), tumour line D) -2.02% | Potency (astro)

O=C(CCl)c1ccc(Cl)cc1Cl
active: Potency (astro) 12.6 µM
inactive: Potency (Es-2) | Potency (HeLa) | Potency (Hek293T) | Potency (JEG-3) | Potency (OV90) | Potency (PA-1) | Potency (SKOV3) | Potency (Tov-21-G) | Potency (Tov112D) | activity, negative = cell killing [1, 4] -23.6% | max response [2] -0.907% | outcome [3]

CC(C)(O)C(Cl)(Cl)Cl
inactive: Potency (Es-2) | Potency (HeLa) | Potency (Hek293T) | Potency (JEG-3) | Potency (OV90) | Potency (PA-1) | Potency (SKOV3) | Potency (Tov-21-G) | Potency (Tov112D) | activity, negative = cell killing [1, 5] 4% | activity, negative = cell killing [1, 4] 6.2% | Potency (astro)

CC(C)=C[C@@H]1[C@@H](C(=O)OCc2coc(Cc3ccccc3)c2)C1(C)C
inactive: Potency (Es-2) | Potency (HeLa) | Potency (Hek293T) | Potency (JEG-3) | Potency (OV90) | Potency (PA-1) | Potency (SKOV3) | Potency (Tov-21-G) | Potency (Tov112D) | activity, negative = cell killing [1, 5] -21% | activity, negative = cell killing [1, 4] -13.8% | Potency (astro)

COc1ccc(CN2CCNCC2)c(OC)c1OC
inactive: Potency (Es-2) | Potency (HeLa) | Potency (Hek293T) | Potency (JEG-3) | Potency (OV90) | Potency (PA-1) | Potency (SKOV3) | Potency (Tov-21-G) | Potency (Tov112D) | activity, negative = cell killing [1, 6] -2.66% | activity, negative = cell killing [1, 7] -1.27% | Potency (astro)

O=C(CCCN1CCC(n2c(=O)[nH]c3ccccc32)CC1)c1ccc(F)cc1
active: Potency ([1]; tumour line A) 5.62 µM
inactive: Potency (Es-2) | Potency (HeLa) | Potency (Hek293T) | Potency (JEG-3) | Potency (OV90) | Potency (PA-1) | Potency (SKOV3) | Potency (Tov-21-G) | Potency (Tov112D) | activity, negative = cell killing [1, 6] -8.66% | Potency (astro)

c1cc2c(c(N3CCNCC3)c1)OCCO2
inactive: Potency (Es-2) | Potency (HeLa) | Potency (Hek293T) | Potency (JEG-3) | Potency (OV90) | Potency (PA-1) | Potency (SKOV3) | Potency (Tov-21-G) | Potency (Tov112D) | activity, negative = cell killing [1, 5] -7.8% | activity, negative = cell killing [1, 4] -0.968% | Potency (astro)

Cc1cccc(Cc2cnc[nH]2)c1C
active: Potency ([1]; tumour line A) 35.5 µM
inactive: Potency (Es-2) | Potency (HeLa) | Potency (Hek293T) | Potency (JEG-3) | Potency (OV90) | Potency (PA-1) | Potency (SKOV3) | Potency (Tov-21-G) | Potency (Tov112D) | activity, negative = cell killing [1, 5] -15.8% | activity, negative = cell killing [1, 4] -4.57% | Potency (astro)

NC(=O)OCCCc1ccccc1
inactive: Potency (Es-2) | Potency (HeLa) | Potency (Hek293T) | Potency (JEG-3) | Potency (OV90) | Potency (PA-1) | Potency (SKOV3) | Potency (Tov-21-G) | Potency (Tov112D) | activity, negative = cell killing [1, 5] 0.315% | activity, negative = cell killing [1, 4] -23.1% | Potency (astro)

CCOC(=O)NC(O)C(Cl)(Cl)Cl (centres undefined)
inactive: Potency (Es-2) | Potency (HeLa) | Potency (Hek293T) | Potency (JEG-3) | Potency (OV90) | Potency (PA-1) | Potency (SKOV3) | Potency (Tov-21-G) | Potency (Tov112D) | activity, negative = cell killing [1, 5] -7.26% | activity, negative = cell killing [1, 4] -2.34% | activity, negative = cell killing [1, 8] -17.3% | Potency (astro)

CCN(CC)C(C)C(=O)c1ccccc1 (centres undefined)
inactive: Potency (Es-2) | Potency (HeLa) | Potency (Hek293T) | Potency (JEG-3) | Potency (OV90) | Potency (PA-1) | Potency (SKOV3) | Potency (Tov-21-G) | Potency (Tov112D) | activity, negative = cell killing [1, 5] -5.61% | activity, negative = cell killing [1, 4] -24.9% | activity, negative = cell killing [1, 8] -22.4% | Potency (astro)

NC(=O)CN1CCCC1=O
inactive: Potency (Es-2) | Potency (HeLa) | Potency (Hek293T) | Potency (JEG-3) | Potency (OV90) | Potency (PA-1) | Potency (SKOV3) | Potency (Tov-21-G) | Potency (Tov112D) | activity, negative = cell killing [1, 6] -8.16% | activity, negative = cell killing [1, 7] -13% | activity, negative = cell killing ([1]; at 21.3 µM (top of the series), tumour line A) -16.4% | Potency (astro)

COC(=O)C1=CCCN(C)C1
inactive: Potency (Es-2) | Potency (HeLa) | Potency (Hek293T) | Potency (JEG-3) | Potency (OV90) | Potency (PA-1) | Potency (SKOV3) | Potency (Tov-21-G) | Potency (Tov112D) | activity, negative = cell killing [1, 5] -5.77% | activity, negative = cell killing [1, 4] -12.9% | activity, negative = cell killing [1, 8] -22.4% | Potency (astro)

CCNc1nc(Cl)nc(NCC)n1
inactive: Potency (Es-2) | Potency (HeLa) | Potency (Hek293T) | Potency (JEG-3) | Potency (OV90) | Potency (PA-1) | Potency (SKOV3) | Potency (Tov-21-G) | Potency (Tov112D) | activity, negative = cell killing [1, 5] -2.74% | activity, negative = cell killing [1, 4] -21.4% | activity, negative = cell killing [1, 8] -24.7% | Potency (astro) | max response [2] -3.28% | outcome [3]

CN(C)CCc1c[nH]c2ccc(O)cc12
inactive: Potency (Es-2) | Potency (HeLa) | Potency (Hek293T) | Potency (JEG-3) | Potency (OV90) | Potency (PA-1) | Potency (SKOV3) | Potency (Tov-21-G) | Potency (Tov112D) | activity, negative = cell killing ([1]; at 91.6 µM (top of the series), tumour line B) -5.09% | activity, negative = cell killing ([1]; at 91.6 µM (top of the series), tumour line D) -23.3% | Potency (astro)

CCCC[N+]1(C)[C@@H]2CC(OC(=O)[C@H](CO)c3ccccc3)C[C@H]1[C@@H]1O[C@@H]12 (some centres undefined)
inactive: Potency (Es-2) | Potency (HeLa) | Potency (Hek293T) | Potency (JEG-3) | Potency (OV90) | Potency (PA-1) | Potency (SKOV3) | Potency (Tov-21-G) | Potency (Tov112D) | activity, negative = cell killing [1, 5] -7.47% | Potency (astro)

C[N+]1(CCC(C(N)=O)(c2ccccc2)c2ccccc2)CCCCC1
inactive: Potency (Es-2) | Potency (HeLa) | Potency (Hek293T) | Potency (JEG-3) | Potency (OV90) | Potency (PA-1) | Potency (SKOV3) | Potency (Tov-21-G) | Potency (Tov112D) | activity, negative = cell killing [1, 5] -5.31% | activity, negative = cell killing [1, 4] -19.9% | Potency (astro)

CCOC(=O)c1cncn1C(C)c1ccccc1 (centres undefined)
inactive: Potency (Es-2) | Potency (HeLa) | Potency (Hek293T) | Potency (JEG-3) | Potency (OV90) | Potency (PA-1) | Potency (SKOV3) | Potency (Tov-21-G) | Potency (Tov112D) | activity, negative = cell killing [1, 6] 0.856% | activity, negative = cell killing [1, 7] -20.7% | Potency (astro)
